Experimental findings from PubChem BioAssay are described below.

Sequence of Dickkopf-related protein 1 (Homo sapiens) (O94907 whole entry, looked up): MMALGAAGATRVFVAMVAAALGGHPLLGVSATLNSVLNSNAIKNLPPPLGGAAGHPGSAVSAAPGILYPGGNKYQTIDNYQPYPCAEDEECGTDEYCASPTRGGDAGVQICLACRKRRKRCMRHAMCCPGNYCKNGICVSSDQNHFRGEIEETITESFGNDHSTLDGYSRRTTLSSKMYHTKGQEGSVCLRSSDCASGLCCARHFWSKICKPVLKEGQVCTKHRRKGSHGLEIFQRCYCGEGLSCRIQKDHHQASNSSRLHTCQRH

The first assay deals with Follistatin-related protein 3 (Homo sapiens) (UniProt O95633). Kind of assay: FSTL3 binders on small-molecule microarrays, primary screen, biochemical, small-molecule microarray, 635 nm fluorescence (AID 1105).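 Note: score merges emission near 667 nm and signal to noise per printed spot across three slides.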 As to conditions: FSTL3 binding, higher = more signal.
Sequence of Follistatin-related protein 3 (Homo sapiens) (O95633 whole entry, looked up): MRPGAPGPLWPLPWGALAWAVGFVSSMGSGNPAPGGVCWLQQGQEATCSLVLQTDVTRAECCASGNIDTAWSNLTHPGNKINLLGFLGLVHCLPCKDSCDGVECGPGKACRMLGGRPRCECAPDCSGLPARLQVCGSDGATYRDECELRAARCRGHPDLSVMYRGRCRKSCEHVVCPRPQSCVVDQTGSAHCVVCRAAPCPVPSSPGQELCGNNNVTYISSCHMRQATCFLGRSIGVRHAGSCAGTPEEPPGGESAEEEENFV
`COc1ccc(COC(=O)NN=C2C[C@@H](O)[C@@H](O)[C@@H]3[C@@H]4C(=O)N(Cc5ccccc5)C(=O)[C@@H]4CC[C@H]23)cc1` displayed a composite z-score of -0.22. Compound `CO[C@H]1COC(=O)[C@@H](C)COC(=O)[C@@H](OCc2ccccc2)C=C[C@@H]1C` yielded a composite z-score of -0.13. For `COc1ccc(O[C@H]2C=C[C@@H](c3ccccc3)O[C@@H]2CON=C(C)CCN2CCc3nc(-c4ccccc4)c(-c4ccccc4)cc3C2)cc1`, the composite z-score was determined as 0.0193. The same measure, in the same setting: then `CCN1C(=O)[C@H]2[C@H]3[C@H](O)[C@H](O)CC(=O)[C@H]3CC[C@H]2C1=O`, with 0.396; and `CCCNC(=O)OC[C@H]1O[C@H](CCON=C(C)C)C=C[C@@H]1Oc1ccc(OC)cc1`, with -0.125; and `CCOC(=O)NN=C1C[C@@H](O)[C@@H](O)[C@@H]2[C@@H]3C(=O)N(c4ccc(F)cc4F)C(=O)[C@@H]3CC[C@@H]12`, with 0.659. Same read-out and setting: then `C[n+]1ccc(-c2ccc(CO)cc2)cc1`, with 1.6.

Another assay has as its target Dickkopf-related protein 1 (Homo sapiens) (UniProt O94907). Kind of assay: DKK1 binders on small-molecule microarrays, primary screen, biochemical, small-molecule microarray, 635 nm fluorescence scan (AID 1106).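 Note: score merges emission near 667 nm with signal to noise over three replicate slides.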 The following applies: DKK1 binding, higher = more signal.
`CO[C@H]1COC(=O)CC=C[C@H](C)[C@@H](OC)COC(=O)[C@@H](C)NC(=O)CC=C[C@@H]1C`: the composite z-score was determined as 1.49. The compound `CCOC(=O)[C@H](Cc1ccccc1)NC(=O)OC1CC(CCC2CC(CC)=NO2)OC2(CCCC(COC(=O)NCCC(C)C)O2)C1` (stereo partly drawn) came in with a composite z-score of 0.0585. `CC(C)CON=C1C[C@@H](O)[C@@H](O)[C@@H]2[C@@H]3C(=O)N(c4ccc(F)cc4F)C(=O)[C@@H]3CC[C@H]12` showed a composite z-score of 0.671. Same read-out and setting: the value for `CC(C)(C)N1C(=O)[C@H]2[C@H]3[C@H](O)[C@H](O)CC(=NO[C@@H]4O[C@H](CO)[C@@H](O)[C@H](O)[C@H]4O)[C@H]3CC[C@H]2C1=O` was 0.639. For `COC(=O)C=CCCc1coc(C=CCNC(=O)OC)n1`, the composite z-score stood at 1.16. `Cc1ccc(S(=O)(=O)OC[C@H]2CN3[C@H](c4ccc(Br)cc4)[C@@H](C)CC[C@H]3C(=O)O2)cc1`: the composite z-score turned out to be 0.459. Consider `CO[C@@H]1COC(=O)[C@@H](C)NC(=O)CC=C[C@@H](C)[C@H](NS(=O)(=O)c2ccc(C)cc2)COC(=O)[C@H](C)NC(=O)CC=C[C@H]1C`, for which the composite z-score was 0.822. Consider `COC(=O)[C@H](C)NC(=O)CCC1CC(OC(=O)NCc2ccc3c(c2)OCO3)CC2(CCCC(COC(=O)NCC3CCCCC3)O2)O1` (stereo partly drawn), for which the composite z-score was 0.822. The compound `C#CCCCON=C1C[C@@H](O)[C@@H](O)[C@@H]2[C@@H]3C(=O)N(C(C)(C)C)C(=O)[C@@H]3CC[C@H]12` returned a composite z-score of -0.996.

On to `CCOC(=O)NN=C1C[C@@H](O)[C@@H](O)[C@@H]2[C@@H]3C(=O)N(C(C)(C)C)C(=O)[C@@H]3CC[C@H]12`, for which the composite z-score worked out at 0.739. The compound `C[C@H]1COC(=O)[C@@H]2CCCN2C(=O)[C@@H](C)COC(=O)[C@H](Cc2ccccc2)NC1=O` had a composite z-score of 0.374. `CCOC(=O)NN=C1C[C@@H](O)[C@@H](O)[C@@H]2[C@@H]3C(=O)N(c4cccc(Oc5ccccc5)c4)C(=O)[C@@H]3CC[C@H]12` had a composite z-score of 0.222.

Compound `CCOC(=O)C1=NO[C@@]2(C=C(Br)C3(OCCCO3)[C@H]3O[C@H]32)C1` registered a composite z-score of 1.66.

Compound `CO[C@@H]1COC(=O)[C@H](CCSC)NC(=O)CC=C[C@@H](C)COC(=O)CCC[C@H]1C` registered a composite z-score of 2.36. As for `CCOC(=O)[C@H](Cc1ccccc1)NC(=O)CCC1CC(OC(=O)NCc2cccc3ccccc23)CC2(CCCC(COC(=O)NCCC(C)C)O2)O1` (stereo partly drawn), the composite z-score is -0.096. In turn, `CC[C@@H](c1ccccc1)n1c(=O)n2n(c1=O)[C@H]1[C@H](O)[C@@H]3O[C@@H]3C(=O)[C@H]1CC2` had a composite z-score of 0.466. In turn, `CCc1cc2c(nc1CC)CCN(CCC(C)=NO[C@H](C)c1cn([C@H](CO)Cc3ccccc3)nn1)C2` showed a composite z-score of 0.274. Compound `CCOC(=O)[C@H](CC(C)C)NC(=O)CCC1CC(OC(=O)NCc2ccc3c(c2)OCO3)CC2(CCCC(COC(=O)NCC(c3ccccc3)c3ccccc3)O2)O1` (stereo partly drawn) gave a composite z-score of 0.0925. As to `CCOC(=O)CCN1C(=O)[C@H]2[C@H]3[C@H](O)[C@H](O)CC(=NOCC(C)C)[C@H]3CC[C@H]2C1=O`, the composite z-score was -0.0273.

For `O=C1[C@H]2[C@H]3[C@H](O)[C@H](O)CC(=NOCc4ccccc4)[C@@H]3CC[C@H]2C(=O)N1C[C@@H]1CCCO1`, the composite z-score is -0.028. `CCOC(=O)[C@H](CC(C)C)NC(=O)CCC1CC(OC(=O)NCc2cccc3ccccc23)CC2(CCCC(COC(=O)NCC3CCCCC3)O2)O1` (stereo partly drawn) registered a composite z-score of 0.6. Consider `CC(C)=CCCC(C)=CCON=C1C[C@@H](O)[C@@H](O)[C@@H]2[C@@H]3C(=O)N(c4cccc(Oc5ccccc5)c4)C(=O)[C@@H]3CC[C@@H]12`, for which the composite z-score was found to be 0.373.

On to `O=C1[C@H]2[C@H]3[C@H](O)[C@H](O)CC(=NOC[C@@H](O)COCc4ccco4)[C@H]3CC[C@H]2C(=O)N1c1ccc(F)cc1F`, for which the composite z-score was -0.301.

`COc1ccc(O[C@@H]2[C@H](O)CO[C@H]2C=Cc2ccccc2)cc1` gave a composite z-score of -0.275. On to `COC(=O)[C@@H]1CC[C@H](C)[C@@H](c2ccc(C)cc2)N1C(=O)c1ccc(C=NO[C@@H]2O[C@H](COC(C)=O)[C@@H](OC(C)=O)[C@H](OC(C)=O)[C@H]2OC(C)=O)cc1`, for which the composite z-score was found to be 0.374. Turning to `CO[C@H]1COC(=O)[C@H](C)NC(=O)[C@@H](C)COC(=O)[C@H]2CCCN2C(=O)CC=C[C@H]1C`, the composite z-score was found to be 1.55. For the compound `CC(C)=CCCC(C)=CCON=C1C[C@@H](O)[C@@H](O)[C@@H]2[C@@H]3C(=O)N(c4ccc(F)cc4F)C(=O)[C@@H]3CC[C@H]12`, the composite z-score worked out at 0.612.

Consider `COc1cc(O)c(C(=O)C=Cc2ccc3c(c2)OCO3)c(OC)c1`, for which the composite z-score is 0.115. Turning to `COc1ccc(O[C@H]2C=C[C@@H](c3ccccc3)O[C@@H]2CON=C2[C@H]3CCn4c(=O)n(-c5ccccc5)c(=O)n4[C@H]3[C@H](O)[C@@H]3O[C@H]23)cc1`, the composite z-score is 0.288.

`COc1ccc(COC(=O)NN=C2C[C@@H](O)[C@@H](O)[C@@H]3[C@@H]4C(=O)N(Cc5ccccc5)C(=O)[C@@H]4CC[C@H]23)cc1` gave a composite z-score of -1.15.

For the compound `CO[C@H]1COC(=O)[C@@H](C)COC(=O)[C@@H](OCc2ccccc2)C=C[C@@H]1C`, the composite z-score was 0.348. `COc1ccc(O[C@H]2C=C[C@@H](c3ccccc3)O[C@@H]2CON=C(C)CCN2CCc3nc(-c4ccccc4)c(-c4ccccc4)cc3C2)cc1` had a composite z-score of 0.162.

The compound `CCN1C(=O)[C@H]2[C@H]3[C@H](O)[C@H](O)CC(=O)[C@H]3CC[C@H]2C1=O` came in with a composite z-score of 0.776. With `CCCNC(=O)OC[C@H]1O[C@H](CCON=C(C)C)C=C[C@@H]1Oc1ccc(OC)cc1`, the composite z-score is -0.288. In the case of `CCOC(=O)NN=C1C[C@@H](O)[C@@H](O)[C@@H]2[C@@H]3C(=O)N(c4ccc(F)cc4F)C(=O)[C@@H]3CC[C@@H]12`, the composite z-score was found to be 0.462. For the compound `C[n+]1ccc(-c2ccc(CO)cc2)cc1`, the composite z-score turned out to be 0.953.
